Experimental data as given in PMC7862700, “An all-to-all approach to the identification of sequence-specific readers for epigenetic DNA modifications on cytosine”.

What was measured:
Assay in all cases: DAPPL (digital affinity profiling via proximity ligation, sequencing); 10 mM Tris-HCl pH 7.5, 50 mM NaCl, 1 mM DTT, 4% glycerol, room temperature, 30 min; GST-TFs on glutathione beads, 16-mer random dsDNA library, 0.1% formaldehyde crosslink after washing; high values mean tight binding
FLI1 = biological target: T1, FLI1 (Homo sapiens, UniProt Q01543 1-452); details: protein: recombinant; tags: N-terminal GST; dsDNA, one strand shown
T1 sequence: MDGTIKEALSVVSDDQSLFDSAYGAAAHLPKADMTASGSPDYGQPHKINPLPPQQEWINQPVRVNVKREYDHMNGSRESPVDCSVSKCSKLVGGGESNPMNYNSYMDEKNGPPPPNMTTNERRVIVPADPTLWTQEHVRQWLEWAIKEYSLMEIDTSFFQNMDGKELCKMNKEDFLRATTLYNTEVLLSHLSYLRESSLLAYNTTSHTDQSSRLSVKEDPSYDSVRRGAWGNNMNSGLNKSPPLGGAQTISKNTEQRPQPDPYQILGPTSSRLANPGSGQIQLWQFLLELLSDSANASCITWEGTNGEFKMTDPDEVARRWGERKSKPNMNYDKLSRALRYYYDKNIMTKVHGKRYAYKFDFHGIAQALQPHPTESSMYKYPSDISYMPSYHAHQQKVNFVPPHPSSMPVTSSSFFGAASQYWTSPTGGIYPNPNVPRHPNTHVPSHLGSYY
Method in brief: (§1)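 Human transcription factors fused to GST were expressed in yeast, captured on glutathione beads, given DNA barcodes and pooled with a GST-only negative control. Pools were incubated with 200 nmole of a 16-mer random double-stranded DNA library in Tris/NaCl/DTT/glycerol buffer at room temperature for 30 min. They were then washed, crosslinked with 0.1% formaldehyde, proximity-ligated (BsaI/T4 ligase, 1 h, 37 °C), PCR-amplified and sequenced on an Illumina NextSeq500. Binding signal is each 6-mer's read frequency for a factor divided by its frequency for the GST control.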

ELK1 = biological target: T2, ELK1 (Homo sapiens, UniProt P19419 1-428); details: protein: recombinant; tags: N-terminal GST; dsDNA, one strand shown
T2 sequence: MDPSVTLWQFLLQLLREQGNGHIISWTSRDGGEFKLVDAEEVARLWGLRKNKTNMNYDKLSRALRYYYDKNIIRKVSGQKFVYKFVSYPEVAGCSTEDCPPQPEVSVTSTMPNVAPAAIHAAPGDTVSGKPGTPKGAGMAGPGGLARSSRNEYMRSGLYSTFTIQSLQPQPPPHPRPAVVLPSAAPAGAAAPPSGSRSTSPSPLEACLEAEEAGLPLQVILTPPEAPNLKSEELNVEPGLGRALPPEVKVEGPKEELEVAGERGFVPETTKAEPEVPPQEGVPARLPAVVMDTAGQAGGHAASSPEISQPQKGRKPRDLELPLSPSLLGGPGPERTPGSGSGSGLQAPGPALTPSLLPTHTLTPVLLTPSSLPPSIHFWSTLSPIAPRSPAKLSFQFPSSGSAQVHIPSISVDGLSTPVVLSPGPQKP
Method in brief: as §1

GABPA = biological target: T3, GABPA (Homo sapiens, UniProt Q06546 1-454); details: protein: recombinant; tags: N-terminal GST; dsDNA, one strand shown
T3 sequence: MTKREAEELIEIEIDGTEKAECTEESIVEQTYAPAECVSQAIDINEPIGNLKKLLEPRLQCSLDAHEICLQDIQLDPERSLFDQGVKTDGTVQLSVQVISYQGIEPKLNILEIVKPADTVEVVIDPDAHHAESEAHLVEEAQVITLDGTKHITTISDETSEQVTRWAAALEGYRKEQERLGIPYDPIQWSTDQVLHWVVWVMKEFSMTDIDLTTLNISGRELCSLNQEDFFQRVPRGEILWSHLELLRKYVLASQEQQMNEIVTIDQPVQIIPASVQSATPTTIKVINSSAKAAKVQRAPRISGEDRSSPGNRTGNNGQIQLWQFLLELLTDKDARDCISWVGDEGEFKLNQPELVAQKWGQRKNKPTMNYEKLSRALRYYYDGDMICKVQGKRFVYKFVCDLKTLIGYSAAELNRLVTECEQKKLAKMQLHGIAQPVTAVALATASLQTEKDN
Method in brief: as §1

ERG = biological target: T4, ERG (Homo sapiens, UniProt P11308 1-479); details: protein: recombinant; tags: N-terminal GST; dsDNA, one strand shown
T4 sequence: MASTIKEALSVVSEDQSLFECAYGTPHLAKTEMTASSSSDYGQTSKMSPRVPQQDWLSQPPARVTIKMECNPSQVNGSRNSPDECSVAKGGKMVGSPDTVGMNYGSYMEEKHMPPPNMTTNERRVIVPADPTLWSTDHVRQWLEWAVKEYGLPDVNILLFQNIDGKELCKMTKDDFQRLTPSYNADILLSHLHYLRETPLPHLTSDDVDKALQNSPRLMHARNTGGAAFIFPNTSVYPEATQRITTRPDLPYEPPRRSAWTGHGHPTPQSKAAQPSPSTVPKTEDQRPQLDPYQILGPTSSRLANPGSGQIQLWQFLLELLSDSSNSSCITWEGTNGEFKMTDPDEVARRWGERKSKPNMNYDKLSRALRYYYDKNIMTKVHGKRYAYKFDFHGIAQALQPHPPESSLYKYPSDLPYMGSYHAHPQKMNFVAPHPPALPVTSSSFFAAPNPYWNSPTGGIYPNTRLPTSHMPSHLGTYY
Method in brief: as §1

ELF1 = ELF1 (Homo sapiens, UniProt P32519 1-619); details: protein: recombinant; tags: N-terminal GST; dsDNA, one strand shown
Method in brief: as §1

EHF = biological target: T5, EHF (Homo sapiens, UniProt Q9NZC4 1-300); details: protein: recombinant; tags: N-terminal GST; dsDNA, one strand shown
T5 sequence: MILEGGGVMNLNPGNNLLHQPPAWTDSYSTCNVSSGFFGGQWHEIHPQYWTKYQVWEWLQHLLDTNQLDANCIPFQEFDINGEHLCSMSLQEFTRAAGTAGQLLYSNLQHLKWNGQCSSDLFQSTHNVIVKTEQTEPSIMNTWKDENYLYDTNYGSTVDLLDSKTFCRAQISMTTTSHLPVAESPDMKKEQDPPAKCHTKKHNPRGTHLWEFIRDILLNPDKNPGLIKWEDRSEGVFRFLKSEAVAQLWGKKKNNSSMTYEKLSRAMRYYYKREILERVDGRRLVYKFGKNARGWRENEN
Method in brief: as §1

SPI1 = SPI1 (Homo sapiens, UniProt P17947 1-270); details: protein: recombinant; tags: N-terminal GST; dsDNA, one strand shown
Method in brief: as §1

SPIB = SPIB (Homo sapiens, UniProt Q01892 1-262); details: protein: recombinant; tags: N-terminal GST; dsDNA, one strand shown
Method in brief: as §1

ELK3 = biological target: T6, ELK3 (Homo sapiens, UniProt P41970 1-407); details: protein: recombinant; tags: N-terminal GST; dsDNA, one strand shown
T6 sequence: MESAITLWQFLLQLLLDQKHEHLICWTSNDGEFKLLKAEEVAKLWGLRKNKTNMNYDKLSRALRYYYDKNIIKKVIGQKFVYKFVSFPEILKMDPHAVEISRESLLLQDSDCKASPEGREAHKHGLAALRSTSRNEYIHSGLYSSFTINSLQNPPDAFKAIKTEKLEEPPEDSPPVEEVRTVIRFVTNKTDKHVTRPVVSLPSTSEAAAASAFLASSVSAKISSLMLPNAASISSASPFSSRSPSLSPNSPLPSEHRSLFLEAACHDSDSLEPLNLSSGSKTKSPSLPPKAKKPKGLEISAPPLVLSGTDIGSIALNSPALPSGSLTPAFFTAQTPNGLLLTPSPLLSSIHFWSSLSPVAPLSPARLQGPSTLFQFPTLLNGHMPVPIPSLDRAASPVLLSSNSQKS
Method in brief: as §1

FEV = biological target: T7, FEV (Homo sapiens, UniProt Q99581 1-238); details: protein: recombinant; tags: N-terminal GST; dsDNA, one strand shown
T7 sequence: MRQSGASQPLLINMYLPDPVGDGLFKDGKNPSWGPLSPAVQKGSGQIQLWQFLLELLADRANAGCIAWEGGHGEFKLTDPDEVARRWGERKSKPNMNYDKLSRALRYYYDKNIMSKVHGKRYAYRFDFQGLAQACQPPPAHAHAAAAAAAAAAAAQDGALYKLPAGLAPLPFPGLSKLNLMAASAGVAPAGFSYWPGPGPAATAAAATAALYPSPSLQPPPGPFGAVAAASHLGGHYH
Method in brief: as §1

ETV5 = ETV5 (Homo sapiens, UniProt P41161 1-510); details: protein: recombinant; tags: N-terminal GST; dsDNA, one strand shown
Method in brief: as §1

HSF1 = HSF1 (Homo sapiens, UniProt Q00613 1-529); details: protein: recombinant; tags: N-terminal GST; chain copies: 3; dsDNA, one strand shown
Method in brief: as §1

SPIC = biological target: T8, SPIC (Homo sapiens, UniProt Q8N5J4 1-248); details: protein: recombinant; tags: N-terminal GST; dsDNA, one strand shown
T8 sequence: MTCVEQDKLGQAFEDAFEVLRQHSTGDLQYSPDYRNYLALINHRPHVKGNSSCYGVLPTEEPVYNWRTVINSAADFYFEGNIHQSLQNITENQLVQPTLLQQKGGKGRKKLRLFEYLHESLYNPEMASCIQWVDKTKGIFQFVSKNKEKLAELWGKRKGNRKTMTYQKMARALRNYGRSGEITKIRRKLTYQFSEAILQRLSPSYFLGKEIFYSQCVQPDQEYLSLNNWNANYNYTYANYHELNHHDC
Method in brief: as §1

ELF4 = ELF4 (Homo sapiens, UniProt Q99607 1-663); details: protein: recombinant; tags: N-terminal GST; dsDNA, one strand shown
Method in brief: as §1

ELK4 = biological target: T9, ELK4 (Homo sapiens, UniProt P28324-2 1-405); details: protein: recombinant; tags: N-terminal GST; dsDNA, one strand shown
T9 sequence: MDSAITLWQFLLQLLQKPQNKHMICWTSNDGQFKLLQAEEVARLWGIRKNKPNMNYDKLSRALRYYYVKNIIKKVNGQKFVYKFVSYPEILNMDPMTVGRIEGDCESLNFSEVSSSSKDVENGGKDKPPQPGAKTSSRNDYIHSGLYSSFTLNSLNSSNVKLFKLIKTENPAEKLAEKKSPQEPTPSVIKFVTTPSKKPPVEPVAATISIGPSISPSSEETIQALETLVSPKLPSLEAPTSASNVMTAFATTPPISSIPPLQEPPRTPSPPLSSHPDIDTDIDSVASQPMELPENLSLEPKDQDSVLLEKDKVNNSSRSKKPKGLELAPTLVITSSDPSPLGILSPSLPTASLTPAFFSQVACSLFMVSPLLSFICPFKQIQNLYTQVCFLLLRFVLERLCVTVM
Method in brief: as §1

ETV2 = biological target: T10, ETV2 (Homo sapiens, UniProt O00321 1-342); details: protein: recombinant; tags: N-terminal GST; dsDNA, one strand shown
T10 sequence: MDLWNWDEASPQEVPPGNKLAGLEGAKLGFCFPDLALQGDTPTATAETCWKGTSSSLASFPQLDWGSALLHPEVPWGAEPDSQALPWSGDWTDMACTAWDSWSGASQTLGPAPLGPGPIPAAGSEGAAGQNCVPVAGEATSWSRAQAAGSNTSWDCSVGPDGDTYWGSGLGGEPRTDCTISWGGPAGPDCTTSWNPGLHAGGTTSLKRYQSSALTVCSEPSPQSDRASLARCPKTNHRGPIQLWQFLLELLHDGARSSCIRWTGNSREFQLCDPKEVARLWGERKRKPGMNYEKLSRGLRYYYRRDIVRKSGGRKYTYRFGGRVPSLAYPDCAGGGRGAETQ
Method in brief: as §1

ELF3 = biological target: T11, ELF3 (Homo sapiens, UniProt P78545 1-371); details: protein: recombinant; tags: N-terminal GST; dsDNA, one strand shown
T11 sequence: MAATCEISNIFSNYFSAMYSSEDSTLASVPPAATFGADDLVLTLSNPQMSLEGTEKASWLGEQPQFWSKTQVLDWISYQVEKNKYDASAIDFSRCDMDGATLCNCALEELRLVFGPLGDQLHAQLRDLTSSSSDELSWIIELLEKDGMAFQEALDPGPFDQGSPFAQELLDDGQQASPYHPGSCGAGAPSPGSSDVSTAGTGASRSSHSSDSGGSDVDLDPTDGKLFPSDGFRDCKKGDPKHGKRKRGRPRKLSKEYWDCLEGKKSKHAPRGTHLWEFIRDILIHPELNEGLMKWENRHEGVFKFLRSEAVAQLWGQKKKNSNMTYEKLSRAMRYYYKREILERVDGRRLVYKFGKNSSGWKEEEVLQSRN
Method in brief: as §1

CRX = CRX (Homo sapiens, UniProt O43186 1-299); details: protein: recombinant; tags: N-terminal GST; dsDNA, one strand shown
Method in brief: as §1

ETV1 = ETV1 (Homo sapiens, UniProt P50549 1-477); details: protein: recombinant; tags: N-terminal GST; dsDNA, one strand shown
Method in brief: as §1

ETV1, sequence (P50549 whole entry): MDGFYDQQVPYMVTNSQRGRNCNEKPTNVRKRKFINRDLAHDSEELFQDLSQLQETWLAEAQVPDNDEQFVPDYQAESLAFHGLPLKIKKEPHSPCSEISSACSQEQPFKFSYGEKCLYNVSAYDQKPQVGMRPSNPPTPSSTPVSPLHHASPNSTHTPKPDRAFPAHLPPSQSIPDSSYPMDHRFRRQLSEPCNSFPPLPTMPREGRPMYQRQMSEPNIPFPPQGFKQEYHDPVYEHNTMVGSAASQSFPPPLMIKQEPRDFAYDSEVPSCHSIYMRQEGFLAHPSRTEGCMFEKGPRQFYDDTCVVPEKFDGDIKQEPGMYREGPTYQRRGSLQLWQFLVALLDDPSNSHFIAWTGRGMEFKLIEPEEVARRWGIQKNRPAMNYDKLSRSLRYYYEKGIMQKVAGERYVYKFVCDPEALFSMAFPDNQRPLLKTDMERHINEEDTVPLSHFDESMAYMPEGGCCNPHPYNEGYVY
SPIB, sequence (Q01892 whole entry): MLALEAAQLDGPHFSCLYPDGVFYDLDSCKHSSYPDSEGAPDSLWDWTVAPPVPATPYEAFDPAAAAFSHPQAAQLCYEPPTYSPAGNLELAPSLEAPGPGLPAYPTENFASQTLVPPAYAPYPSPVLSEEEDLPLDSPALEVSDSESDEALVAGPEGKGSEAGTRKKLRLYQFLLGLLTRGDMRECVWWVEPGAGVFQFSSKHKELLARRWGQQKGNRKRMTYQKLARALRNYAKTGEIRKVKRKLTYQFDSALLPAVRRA
ETV5, sequence (P41161 whole entry): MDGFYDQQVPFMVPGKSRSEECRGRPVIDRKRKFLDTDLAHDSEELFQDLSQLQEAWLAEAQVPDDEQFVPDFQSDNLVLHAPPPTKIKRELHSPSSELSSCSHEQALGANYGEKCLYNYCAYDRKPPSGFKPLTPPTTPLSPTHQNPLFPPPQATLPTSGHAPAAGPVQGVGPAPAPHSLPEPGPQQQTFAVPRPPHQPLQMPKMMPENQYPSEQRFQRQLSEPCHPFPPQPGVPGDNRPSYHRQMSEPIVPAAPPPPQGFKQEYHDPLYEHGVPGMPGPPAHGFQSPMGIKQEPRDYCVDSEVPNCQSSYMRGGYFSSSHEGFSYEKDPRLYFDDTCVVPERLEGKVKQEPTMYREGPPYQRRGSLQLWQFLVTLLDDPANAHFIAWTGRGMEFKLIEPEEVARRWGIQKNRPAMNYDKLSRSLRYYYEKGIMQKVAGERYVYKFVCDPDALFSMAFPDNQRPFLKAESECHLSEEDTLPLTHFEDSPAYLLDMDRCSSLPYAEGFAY
HSF1, sequence (Q00613 whole entry): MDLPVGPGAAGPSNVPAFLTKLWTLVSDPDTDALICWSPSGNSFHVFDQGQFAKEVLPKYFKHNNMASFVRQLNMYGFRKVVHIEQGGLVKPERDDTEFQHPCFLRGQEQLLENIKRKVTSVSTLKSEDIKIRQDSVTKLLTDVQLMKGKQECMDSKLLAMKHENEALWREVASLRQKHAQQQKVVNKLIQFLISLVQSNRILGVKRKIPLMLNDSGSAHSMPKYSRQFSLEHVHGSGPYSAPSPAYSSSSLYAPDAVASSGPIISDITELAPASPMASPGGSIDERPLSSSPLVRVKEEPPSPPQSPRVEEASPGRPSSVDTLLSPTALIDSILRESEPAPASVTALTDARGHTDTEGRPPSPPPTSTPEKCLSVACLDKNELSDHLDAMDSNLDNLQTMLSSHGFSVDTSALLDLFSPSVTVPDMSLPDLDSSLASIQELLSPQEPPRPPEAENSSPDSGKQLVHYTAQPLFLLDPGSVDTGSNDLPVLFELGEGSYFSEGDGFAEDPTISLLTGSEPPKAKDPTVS
ELF1, sequence (P32519 whole entry): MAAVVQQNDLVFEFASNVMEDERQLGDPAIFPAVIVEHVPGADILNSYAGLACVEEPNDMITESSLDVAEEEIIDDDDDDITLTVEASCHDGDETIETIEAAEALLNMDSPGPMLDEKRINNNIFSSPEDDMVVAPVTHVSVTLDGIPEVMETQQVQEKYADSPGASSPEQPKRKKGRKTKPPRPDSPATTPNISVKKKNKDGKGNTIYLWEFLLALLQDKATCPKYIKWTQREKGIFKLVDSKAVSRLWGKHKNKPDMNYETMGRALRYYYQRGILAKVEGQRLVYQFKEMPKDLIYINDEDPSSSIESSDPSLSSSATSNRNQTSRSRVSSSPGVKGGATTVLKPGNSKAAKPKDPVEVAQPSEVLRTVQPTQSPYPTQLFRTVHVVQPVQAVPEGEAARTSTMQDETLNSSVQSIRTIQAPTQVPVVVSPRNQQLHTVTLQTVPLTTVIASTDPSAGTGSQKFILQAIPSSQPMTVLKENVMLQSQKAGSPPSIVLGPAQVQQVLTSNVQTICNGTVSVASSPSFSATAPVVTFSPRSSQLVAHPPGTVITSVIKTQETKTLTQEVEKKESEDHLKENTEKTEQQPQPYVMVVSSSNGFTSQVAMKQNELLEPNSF
ELF4, sequence (Q99607 whole entry): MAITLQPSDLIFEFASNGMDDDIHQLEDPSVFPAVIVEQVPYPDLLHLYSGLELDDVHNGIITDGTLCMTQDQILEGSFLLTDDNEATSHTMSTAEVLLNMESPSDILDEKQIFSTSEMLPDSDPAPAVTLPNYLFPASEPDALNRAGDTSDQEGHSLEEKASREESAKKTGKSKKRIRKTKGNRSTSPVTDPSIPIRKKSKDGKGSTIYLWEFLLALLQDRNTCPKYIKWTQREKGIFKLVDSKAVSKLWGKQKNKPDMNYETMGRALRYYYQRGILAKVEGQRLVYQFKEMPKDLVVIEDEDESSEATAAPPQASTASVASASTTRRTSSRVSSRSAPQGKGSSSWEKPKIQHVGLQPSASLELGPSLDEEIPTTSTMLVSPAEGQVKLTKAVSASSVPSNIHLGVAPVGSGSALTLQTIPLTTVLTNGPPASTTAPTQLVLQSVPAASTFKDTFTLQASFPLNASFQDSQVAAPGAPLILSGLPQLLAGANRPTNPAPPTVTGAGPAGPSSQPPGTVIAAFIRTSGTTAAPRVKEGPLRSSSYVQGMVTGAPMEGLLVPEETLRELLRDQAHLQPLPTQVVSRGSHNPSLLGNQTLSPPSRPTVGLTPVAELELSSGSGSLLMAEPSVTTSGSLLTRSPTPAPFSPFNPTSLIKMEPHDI
CRX, sequence (O43186 whole entry): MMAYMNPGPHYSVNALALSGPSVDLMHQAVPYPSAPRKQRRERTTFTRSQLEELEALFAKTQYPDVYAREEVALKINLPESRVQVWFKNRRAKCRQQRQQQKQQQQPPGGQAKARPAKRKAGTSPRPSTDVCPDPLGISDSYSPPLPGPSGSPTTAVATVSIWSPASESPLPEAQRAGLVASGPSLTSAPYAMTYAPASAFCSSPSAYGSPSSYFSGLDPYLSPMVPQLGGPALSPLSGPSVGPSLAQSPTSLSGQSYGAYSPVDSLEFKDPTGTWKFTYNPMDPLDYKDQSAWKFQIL

TCATTT
binding signal (FLI1): 1.36 fold enrichment (6-mer frequency, TF over GST control)
binding signal (ELK1): 1.33 fold enrichment (6-mer frequency, TF over GST control)
binding signal (GABPA): 1.19 fold enrichment (6-mer frequency, TF over GST control)
binding signal (ERG): 1.35 fold enrichment (6-mer frequency, TF over GST control)
binding signal (ELF1): 1.25 fold enrichment (6-mer frequency, TF over GST control)
binding signal (EHF): 1.36 fold enrichment (6-mer frequency, TF over GST control)
binding signal (SPI1): 1.5 fold enrichment (6-mer frequency, TF over GST control)
binding signal (SPIB): 1.34 fold enrichment (6-mer frequency, TF over GST control)
binding signal (ELK3): 1.16 fold enrichment (6-mer frequency, TF over GST control)
binding signal (FEV): 1.38 fold enrichment (6-mer frequency, TF over GST control)
binding signal (ETV5): 1.4 fold enrichment (6-mer frequency, TF over GST control)
binding signal (HSF1): 1.14 fold enrichment (6-mer frequency, TF over GST control)
binding signal (SPIC): 1.41 fold enrichment (6-mer frequency, TF over GST control)
binding signal (ELF4): 1.34 fold enrichment (6-mer frequency, TF over GST control)
binding signal (ELK4): 1.37 fold enrichment (6-mer frequency, TF over GST control)
binding signal (ETV2): 1.5 fold enrichment (6-mer frequency, TF over GST control)
binding signal (ELF3): 1.24 fold enrichment (6-mer frequency, TF over GST control)
binding signal (CRX): 1.16 fold enrichment (6-mer frequency, TF over GST control)
binding signal (ETV1): 1.41 fold enrichment (6-mer frequency, TF over GST control)
